According to PubChem BioAssay AID686970 (National Center for Advancing Translational Sciences (NCATS), 2013):
Out of some 360,000 compounds screened, about 6,000 (1.7%) were called active. Another 8% or so got no clear call; they are omitted. The entries come from a sample that favours actives as a whole. A number with no mark means an inactive call. Calls come from the whole dose curve; as a rule, active = well fitted cell-killing curve with a large enough effect; inconclusive = small, poorly fitted or top-dose-only effect, or effect the other way; inactive = flat fitted curve, though single readings scatter.

Test: qHTS for induction of synthetic lethality in tumor cells producing 2HG: qHTS for the HT-1080-NT fibrosarcoma cell line;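 note: NT is the 2HG producing partner of a matched IDH1 knockdown line; nearly all actives have a fitted effect of over 55% in size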;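 for activity, negative = less viability: 0% = DMSO-treated cells and -100% = media-only wells without cells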
Details: HT-1080-NT fibrosarcoma viability, CellTiter-Glo ATP luminescence, 48 h; series mostly up to 46.1 µM; activity, negative = less viability: at the top concentration
How it was run: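 HT-1080-NT; 750 cells/well; 5% FBS RPMI; 48 h compound, 37 degrees C; CellTiter-Glo luminescence; curve fitting and curve-class assignment.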
Potency is the fitted concentration of half-maximal effect.

Row | SMILES | activity, negative = less viability [%] | Potency
1 | Cc1ccc(-c2nc3c(C)cc(Br)cn3c2Cc2ccccc2)cc1 | 17.6 | –
2 | CCCC(=O)Nc1nc2ccc(NC(=O)c3cccnc3)cc2s1 | – | 6.31 µM (active)
3 | COc1ccc(NC(=O)C2Cc3c(-c4ccc5c(c4)OCO5)ccnc3O2)cn1 (centres undefined) | – | 5.8 µM (active)
4 | CS(=O)(=O)N(CC(O)Cn1c2ccccc2c2ccccc21)c1cccc2ccccc12 (centres undefined) | – | 18.4 µM (active)
5 | CCCC(=O)N1CCC1(C)C(=O)NCc1ccc(SC)cc1 (centres undefined) | 0.58 | –
6 | Cc1ccc(NC(=O)Cn2sc3ccccc3c2=O)cc1 | -4 | –
7 | CCN1CCN(CCNC(=O)c2ccc3c(c2)NC(=O)/C(=C\c2cccc(Cl)c2)S3)CC1 | -6.54 | –
8 | CC1CCCCN1CCCNC(=O)Cn1ncc2c([nH]c3ccccc32)c1=O (centres undefined) | -7.98 | –
9 | CN(C)c1ccc(Nc2c3c4c(cccc4n(C)c2=O)C(=O)c2ccccc2-3)cc1 | – | 5.8 µM (active)
10 | CCOc1ccc2[nH]c(=O)c(CN(Cc3nnnn3Cc3ccccc3)CC3CCCO3)cc2c1 (centres undefined) | – | 6.31 µM (active)
11 | CS(=O)(=O)Nc1ccc(C2=NN(S(C)(=O)=O)C(c3cccs3)C2)cc1 (centres undefined) | 3.27 | –
12 | CCC(C(=O)OCC(=O)Nc1c(Cl)cc(Cl)cc1Cl)c1ccccc1 (centres undefined) | -5.96 | –
13 | O=C(N/N=C/c1ccccc1O)C1CCCC1 | -15.5 | –
14 | C[C@H](CO)N1C[C@H](C)[C@H](CN(C)C(=O)c2ccncc2)OCc2ccccc2-c2c(n(C)c3ccccc23)C1=O | -7.32 | –
15 | CN(C)c1nc(=Nc2cccc(Cl)c2)ss1 | 0.234 | –
16 | COc1ccc(C2NC(=O)c3ccccc3N2)cc1 (centres undefined) | -20.1 | –
17 | CCc1noc(C)c1C(=O)OCC(=O)c1ccc(NC(=O)CC(C)C)cc1 | 1.43 | –
18 | CCCOc1ccccc1C1CC(=O)Nc2cc3c(cc21)OCO3 (centres undefined) | – | 8.2 µM (active)
19 | COc1cc(/C=N/Nc2nc3ccccc3s2)ccc1O | – | 20.6 µM (active)
20 | COc1cc2nc(Cl)nc(NC3CC3)c2cc1OC | -5.51 | –
21 | Cc1ccc(S(=O)(=O)N2CCC(=O)N([C@H](COCc3ccccc3)C(C)C)CC2)cc1 | 9.52 | –
22 | COc1cccc(C(=O)Nc2ccc(N3CCCC3)cc2)c1 | – | 20.6 µM (active)
23 | CCCCn1nnnc1C(c1cccc(OC)c1OC)N1CCN(C/C=C/c2ccccc2)CC1 (centres undefined) | -22.9 | –
24 | COc1ccccc1-n1nnnc1S(=O)(=O)Cc1ccc(Cl)cc1 | – | 20.6 µM (active)
25 | COc1cc(/C=N/NC(=O)c2cc(-c3ccccc3C)nc3ccccc23)cc(OC)c1O | -6.84 | –

Row | SMILES | activity, negative = less viability [%] | Potency
26 | CCOc1ccc2[nH]c(=O)c(CN(Cc3nnnn3CCc3ccccc3)CC3CCCO3)cc2c1 (centres undefined) | -0.584 | –
27 | CC1(C(=O)Nc2ccc3c(c2)OCCO3)CSCC(=O)N1CCOc1ccccc1 (centres undefined) | -1.2 | –
28 | CSc1ccc(CN2CCC2(C)C(=O)NCc2ccccc2Br)cc1 (centres undefined) | -24.6 | –
29 | O=C(c1ccc(Oc2ccc(Cl)cc2)c([N+](=O)[O-])c1)N1CCCC1 | -4.99 | –
30 | COc1ccc(C(=O)OCC(=O)Nc2cc(C)on2)cc1F | 6.13 | –
31 | COc1ccc(CN2CCC(C)(Oc3cccc(F)c3)C2)c2ccccc12 (centres undefined) | -21.7 | –
32 | CC(=O)Nc1ccc(S(=O)(=O)N(C)c2nc3ccccc3nc2Cl)cc1 | -0.551 | –
33 | CCC1CCCCN1CCCNC(=O)C1CCC(Cn2c(=O)[nH]c3ccccc3c2=O)CC1 (centres undefined) | -3.67 | –
34 | Cc1ccccc1NC(=O)Cc1nc(COC(=O)c2ccc(C(F)(F)F)cc2)cs1 | -8.34 | –
35 | Cc1sc2ncnc(SCC(=O)NC3CCS(=O)(=O)C3)c2c1C (centres undefined) | -12.9 | –
36 | O=C(NC1=CC(=O)c2ccccc2C1=O)c1ccccc1 | – | 7.31 µM (active)
37 | Cc1cc(N)n2nc(-c3ccc(C(C)(C)C)cc3)cc2n1 | – | 16.4 µM (active)
38 | O=C(O)CSc1c2c(nc3cc(C(=O)Nc4cccc(C(F)(F)F)c4)ccc13)CCCC2 | 12.9 | –
39 | COC(=O)c1sc(NC(=S)NC(=O)c2ccc(C)cc2)nc1C | 17.2 | –
40 | CCOC(=O)CSC1=C(C#N)C(c2sccc2C)CC(=O)N1 (centres undefined) | – | 2.51 µM (active)
41 | O=C(NOCc1ccccc1)c1cccc([N+](=O)[O-])c1 | 1.76 | –
42 | CC1=CC(C)(C)NC(=S)N1c1ccccc1 | – | 11.2 µM (active)
43 | COC(=O)C[C@H]1C[C@@H]2c3cc(N(C)C)ccc3O[C@@H]2[C@H](CO)O1 | -0.17 | –
44 | CC1=C(C(=O)N2CCOCC2)CC(CC(=O)NCC2CCCCC2)C(=O)N1Cc1ccc(F)cc1 (centres undefined) | 1.38 | –
45 | CCCNC(=O)C1(C)CCCN(Cc2cccc(C(F)(F)F)c2)C1 (centres undefined) | 6.04 | –
46 | COc1ccc(S(=O)(=O)N2CCC(C(=O)NCCC(=O)NCCc3cccc(F)c3)CC2)cc1 | 0.278 | –
47 | CS(=O)(=O)/C(C#N)=C/c1cccn1S(=O)(=O)c1ccc([N+](=O)[O-])cc1 | 5.67 | –
48 | CN(C)CCNC(=O)c1cccc(-c2cnc3c(NC=O)cc(-c4cccc(C(F)(F)F)c4)cn23)c1 | – | 20.6 µM (active)
49 | CC1(C(=O)O)CCN1C(=O)/C=C/c1ccccc1 (centres undefined) | 22 | –
50 | O=C(N=C1SC2CS(=O)(=O)CC2N1Cc1ccccc1)c1ccccc1 (centres undefined) | 2.42 | –

Row | SMILES | activity, negative = less viability [%] | Potency
51 | Cc1cc(C)c(NC(=O)C[N+](C)(C)CC(O)COc2cccc3ccccc23)c(C)c1 (centres undefined) | – | 18.4 µM (active)
52 | CC1(Oc2ccccc2-c2ccno2)CCN(Cc2ccc(-c3ccccc3)o2)C1 (centres undefined) | -24.5 | –
53 | COc1ccccc1CN1CCN(C(c2ccccc2)c2ccccc2)CC1 | -20.9 | –
54 | CC(=O)Oc1ccc(Cn2c(C)c(C(=O)NCc3ccc(C#N)cc3)sc2=O)cc1 | -29.4 | –
55 | Fc1cnc(N2CCOCC2)nc1NCc1ccccc1 | -4.29 | –
56 | CCOC(=O)[C@]12CCCC=C1N(Cc1ccc3c(c1)OCO3)C(=O)[C@H](CC(=O)NCc1cccs1)C2 | -21 | –
57 | O=S1(=O)CC(N2CCN(CCO)CC2)CN1Cc1cn(Cc2ccc(Cl)cc2)nn1 (centres undefined) | 18.6 | –
58 | Cc1onc(-c2c(Cl)cccc2Cl)c1C(=O)NNC(=O)c1c(-c2c(Cl)cccc2Cl)noc1C | -6.56 | –
59 | CCCCN(C=O)c1c(CC)nc2c(OCc3ccccc3C(=O)OC)cccn12 | -26.4 | –
60 | CCOC(=O)N1CCN(C(=O)C[C@@H]2C[C@@]3(C(=O)OC)CCCCC=C3N(CCC3=CCCCC3)C2=O)CC1 | -17.7 | –
61 | CC1(C(=O)NS(=O)(=O)c2cccc(F)c2)CCN1C(=O)Cc1cc(F)ccc1F (centres undefined) | 27.2 | –
62 | Cc1ccc(Cc2c(-c3ccc(C)cc3)nc3c4ccccc4ccn23)cc1 | -2.86 | –
63 | CC(C)(C)OC(=O)N1CCN(C(=O)c2[nH]c(C(F)(F)F)nc2-c2ccccc2)CC1 | 9.95 | –
64 | COc1ccc(Nc2cc(=O)oc3ccccc23)cc1 | – | 7.31 µM (active)
65 | Cc1c(C(=O)NCC2CC2)sc(=O)n1Cc1cccc(F)c1 | 11 | –
66 | O=C(CC[C@H]1O[C@@H](n2ccc(=O)[nH]c2=O)[C@H](O)[C@@H]1O)N[C@H](Cc1ccccc1)C(=O)NCc1ccco1 | 16.7 | –
67 | CS(=O)(=O)Nc1cccc(-c2cn3ccccc3n2)c1 | 23.4 | –
68 | Cc1nc2ccccc2c(=O)n1-c1ccc(NS(=O)(=O)c2ccc(F)cc2F)cc1 | 0.277 | –
69 | Cc1ccc(Oc2ccc3c(c2)C(=O)N(c2cccc4cccnc24)C3=O)cc1 | 0.506 | –
70 | COc1ccc(Sc2ccc(NC(=O)c3cccc(Cl)c3)cc2C#N)cc1 | -13.9 | –
71 | O=c1oc2ccccc2cc1-c1csc(Nc2ccc(O)cc2)n1 | – | 14.6 µM (active)
72 | O=C(NCCc1ccc(Cl)cc1)c1cccc(N2CCCC2=O)c1 | 12.6 | –
73 | CCN(CCCCOC(=O)c1ccc(OC)c(OC)c1)C(C)Cc1ccc(OC)cc1 (centres undefined) | – | 18.4 µM (active)
74 | C=CCNc1cnn(-c2ccc(C)cc2)c(=O)c1Cl | 14.9 | –
75 | CCOC1=C2[C@@H](CN(S(=O)(=O)c3ccc(C)cc3)[C@H]2c2ccccc2F)[C@H]2C(=O)N(Cc3ccccc3)C(=O)[C@H]2C1 | -0.579 | –

Row | SMILES | activity, negative = less viability [%] | Potency
76 | O=C(c1cccc([N+](=O)[O-])c1)N1CCN(Cc2ccccc2)CC1 | 13.5 | –
77 | COc1ccc(CN2C(=O)C(CC(=O)NC3CCCCC3)CC(C(=O)N3CCOCC3)=C2C)cc1 (centres undefined) | 11.3 | –
78 | Cc1cc([N+](=O)[O-])ccc1NS(=O)(=O)c1ccccc1 | -9.92 | –
79 | COc1ccccc1CNC(=O)c1cc(=O)c2ccccc2o1 | -4.66 | –
80 | O=C1NC(c2ccc(-c3ccccc3[N+](=O)[O-])o2)C(C(=O)c2ccc(Cl)cc2)C(O)(C(F)(F)F)N1 (centres undefined) | – | 16.4 µM (active)
81 | Cc1ccccc1C1=N/C(=C/c2cccnc2)C(=O)O1 | 15.5 | –
82 | CCCCCCNC(=O)O[C@]12C[C@@H](C(=O)OC)[C@@H](C(=O)OC)C[C@@]1(O)CN(S(=O)(=O)c1ccc(C)cc1)C2 | -0.467 | –
83 | COc1cccc(NC(=O)COC(=O)CCOc2ccccc2OC)c1 | -0.605 | –
84 | COc1ccc(C=C2CCC3C(CCCC34OCCO4)C2=O)cc1 (centres undefined) | -2.47 | –
85 | CCOC(=O)[C@H]1Nc2ccc(Cl)cc2[C@@H]2[C@H]1C1CC(c3ccccc31)N2C(=O)OCc1ccccc1 (some centres undefined) | -2.55 | –
86 | COc1ccc(NC(=O)N(C)C[C@@H]2OCc3cn(nn3)CCCC(=O)N([C@H](C)CO)C[C@H]2C)c(OC)c1 | -9.92 | –
87 | O=C(NCc1ccccc1)C1c2ccccc2OCC(=O)N1C1CC1 (centres undefined) | 20.8 | –
88 | Cc1cc2oc(=O)cc(CN(C)Cc3ccccc3)c2cc1Cl | 2.42 | –
89 | COc1ccc(NC(=O)C(Br)C(C)C)cc1 (centres undefined) | 2.27 | –
90 | COc1ccc2sc(-c3ccc(S(C)(=O)=O)cc3)c(-c3ccc(C(N)=O)cc3)c2c1 | -27.8 | –
91 | c1ccc(-c2nnc(N3CCOCC3)c3ccccc23)cc1 | 0.217 | –
92 | O=C(O)c1cccc(NC(=O)c2cc(-c3cccc(Cl)c3)nc3ccccc23)c1 | 10.5 | –
93 | Cc1nc2ccccc2nc1CC(O)(c1ccccc1)c1ccccc1 | – | inactive
94 | O=C(Nc1cc(Br)ccc1F)c1nc[nH]c1C(=O)NCc1ccccc1 | -4.69 | –
95 | COc1cccc(/C=N/Nc2ccc(S(=O)(=O)Nc3ccccc3C(=O)O)cc2[N+](=O)[O-])c1O | -0.335 | –
96 | CS(=O)(=O)N1CCCCC1c1cc(C(=O)NCc2ccccc2)no1 (centres undefined) | 23.6 | –
97 | Cc1cccc(C)c1NC(=O)C(c1ccc(C(F)(F)F)cc1)n1c(=O)c(-c2ccco2)nc2ccccc21 (centres undefined) | -22.7 | –
98 | O=[N+]([O-])c1c(NCCO)cc(Sc2nc3ccccc3s2)c2nonc12 | – | 5.62 µM (active)
99 | Cc1nnc(SC(C)C(=O)c2c[nH]c3ccccc23)n1C1CC1 (centres undefined) | -1.34 | –
